This note sets out measurements from PubChem BioAssay (NCI).

Test systems include OVCAR-8 ovarian; OVCAR-5 ovarian; OVCAR-4 ovarian; SK-OV-3 ovarian; HS 578T breast; NCI/ADR-RES ovarian; T-47D breast; BT-549 breast; MDA-MB-435 melanoma; SW-620 colon; MCF7 breast; HCT-116 colon; HCC-2998 colon; KM12 colon; OVCAR-3 ovarian; IGROV1 ovarian.
Holding throughout (assay): NCI-60 one-dose screen, 48 h (100 = growth as untreated, 0 = no growth, -100 = all killed)
Common to all, as to conditions: 10 µM unless noted

The panel holds about 83,000 compounds, 20% with a hit somewhere; the sample as a whole holds those more often.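 Note: values are percent growth. 100 is the growth of untreated cells, values between 100 and 0 indicate rising inhibition; between -100 and 0 indicates cell death.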 A number with no mark means an inactive call. Active and inactive are the calls of the source. How the source made its calls: active means growth percent below 10; inactive means the rest.

`O=C(/C=C/c1ccccc1Cl)c1ccc(O)cc1`: the growth in the experiment on OVCAR-8 ovarian was 96.8%; with OVCAR-5 ovarian, 138%; in the experiment with OVCAR-4 ovarian, 63.3%; in the experiment with SK-OV-3 ovarian it was 86%; in the experiment with HS 578T breast, 80.5%; in the experiment on NCI/ADR-RES ovarian, 97%. For the same compound, the growth was 58.8% in the experiment with T-47D breast; 55.8% with BT-549 breast; 25.1% in the experiment with MDA-MB-435 melanoma; 40.9% in the experiment on SW-620 colon; 15% in the experiment with MCF7 breast; 13.3% in the experiment with HCT-116 colon. The figures for the growth with HCC-2998 colon and in the experiment on KM12 colon were 113% and 6.77% (active), respectively.

On to `C=C(C)[C@H]1CC/C(C)=C/CC[C@]2(C)O[C@H]2CC/C(C=O)=C\C1O` (some centres not stated), for which the growth is 107% with OVCAR-8 ovarian; 101% in the experiment with OVCAR-5 ovarian; 109% with OVCAR-4 ovarian; 102% in the experiment with SK-OV-3 ovarian; 124% in the experiment with OVCAR-3 ovarian; 114% with HS 578T breast. The growth was 109% with NCI/ADR-RES ovarian; 102% with T-47D breast; 120% in the experiment with MDA-MB-435 melanoma; 108% in the experiment on SW-620 colon; 97.2% in the experiment on MCF7 breast; 105% in the experiment with HCT-116 colon. Also, the growth is 111% with HCC-2998 colon and 114% with KM12 colon.

On to `CCOC(=O)c1cc(-c2cccnc2)nc2c(Cl)cc(Cl)cc12`, for which the growth was 104% in the experiment on OVCAR-8 ovarian; 92% in the experiment on OVCAR-5 ovarian; 89.9% with OVCAR-4 ovarian; 91.2% in the experiment with SK-OV-3 ovarian; 80% in the experiment on OVCAR-3 ovarian; 95% in the experiment with HS 578T breast. Moreover, the growth in the experiment with NCI/ADR-RES ovarian was 94%; in the experiment with BT-549 breast, 109%; in the experiment with MDA-MB-435 melanoma it was 95%; in the experiment with SW-620 colon it was 103%; in the experiment on MCF7 breast it was 90.5%; in the experiment on HCT-116 colon, 56.4%. Further, the growth in the experiment with HCC-2998 colon is 98.1%; in the experiment with KM12 colon, 102%.

On to `Cn1[nH]cc(/C=N/C(N)=O)c1=O`, for which the growth in the experiment on OVCAR-8 ovarian was 105%; in the experiment on OVCAR-5 ovarian, 102%; with OVCAR-4 ovarian, 106%; with SK-OV-3 ovarian it was 110%; with IGROV1 ovarian, 124%; in the experiment with HS 578T breast it was 109%. Moreover, the growth was 108% with NCI/ADR-RES ovarian; 104% with T-47D breast; 113% in the experiment with BT-549 breast; 119% in the experiment with MDA-MB-435 melanoma; 102% in the experiment on SW-620 colon; 99.6% in the experiment with MCF7 breast. For the same compound, the values for the growth with HCT-116 colon and in the experiment with HCC-2998 colon were 109% and 103%, respectively.

As to `COc1ccc2c(c1)C(=O)/C(=C/c1cccc(OCC(=O)c3ccccc3)c1)CC2`, the growth was 78.6% in the experiment on OVCAR-8 ovarian; 102% in the experiment on OVCAR-5 ovarian; 81.5% with OVCAR-4 ovarian; 120% in the experiment with SK-OV-3 ovarian; 89.2% in the experiment with OVCAR-3 ovarian; 98.6% with HS 578T breast. In addition, the growth with NCI/ADR-RES ovarian is 80.7%; with T-47D breast it was 70.6%; in the experiment with BT-549 breast it was 39.2%; with MDA-MB-435 melanoma, 41.1%; in the experiment on SW-620 colon, 66%; in the experiment with MCF7 breast it was 48.7%. Further, the growth with HCT-116 colon was 72.1%; in the experiment on HCC-2998 colon, 96.4%; in the experiment on KM12 colon it was 91.5%.

Regarding `CC1=CC(=O)C(C(C)=Nc2ccccc2Cl)C(=O)O1` (configuration not stated), the growth was 96.9% with OVCAR-8 ovarian; 151% in the experiment with OVCAR-5 ovarian; 99.5% with OVCAR-4 ovarian; 104% with SK-OV-3 ovarian; 83.6% in the experiment on HS 578T breast; 140% in the experiment with NCI/ADR-RES ovarian. Further, the growth in the experiment with T-47D breast is 105%; in the experiment with BT-549 breast, 121%; in the experiment with MDA-MB-435 melanoma, 111%; in the experiment on SW-620 colon, 91.6%; with MCF7 breast, 118%; in the experiment with HCT-116 colon, 100%. Further, the growth was 119% in the experiment with HCC-2998 colon and 108% with KM12 colon.

For `CCCCCCCC/C=C\CCCCCCCCOc1ccccc1CC(=O)NCC[N+]1(C)CCCC1`, the growth in the experiment on OVCAR-8 ovarian is 80.9%; in the experiment with OVCAR-5 ovarian, 62.1%; in the experiment with SK-OV-3 ovarian, 89.6%; with IGROV1 ovarian it was 10.9%; in the experiment with OVCAR-3 ovarian, 91.8%; with HS 578T breast, 86.9%. Also, the growth was 110% with NCI/ADR-RES ovarian; 90.5% in the experiment with T-47D breast; 94.5% in the experiment with BT-549 breast; 71.2% in the experiment with MDA-MB-435 melanoma; 78.9% with SW-620 colon; 82.6% in the experiment on MCF7 breast. For the same compound, the growth with HCT-116 colon is 74.7%; with HCC-2998 colon it was 74.8%; with KM12 colon, 51.8%.

Regarding `CC(=O)NC1(C(=O)O)CCCC1`, the growth is 99.8% with OVCAR-8 ovarian; 158% in the experiment on OVCAR-5 ovarian; 112% in the experiment with OVCAR-4 ovarian; 118% in the experiment with SK-OV-3 ovarian; 112% with OVCAR-3 ovarian; 122% in the experiment on HS 578T breast. In addition, the growth with NCI/ADR-RES ovarian is 140%; in the experiment with T-47D breast, 128%; in the experiment on BT-549 breast, 118%; in the experiment on MDA-MB-435 melanoma, 123%; in the experiment on SW-620 colon it was 103%; in the experiment with MCF7 breast, 97.8%. The growth was 112% with HCT-116 colon, 138% in the experiment with HCC-2998 colon and 119% with KM12 colon.

Consider `COc1ccc(Cn2cc3c(c2-c2ccccc2)CCc2cncnc2-3)cc1`, for which the growth in the experiment on OVCAR-8 ovarian was 70.5%; in the experiment on OVCAR-5 ovarian it was 76.7%; in the experiment on OVCAR-4 ovarian, 93.1%; with SK-OV-3 ovarian, 76.8%; in the experiment on OVCAR-3 ovarian, 29.6%; in the experiment on HS 578T breast it was 63.2%. Moreover, the growth in the experiment with NCI/ADR-RES ovarian is 12.3%; with T-47D breast it was 46.7%; in the experiment with MDA-MB-435 melanoma, 0.92% (active); with SW-620 colon it was 27.5%; in the experiment with MCF7 breast, 39.4%; in the experiment on HCT-116 colon, 27.2%. Besides, the growth with HCC-2998 colon was 53.1%; in the experiment on KM12 colon it was 26.6%.

`O=C(OCCBr)c1ccc(Cl)c([N+](=O)[O-])c1`: the growth in the experiment with OVCAR-8 ovarian was 102%; in the experiment with OVCAR-5 ovarian, 108%; in the experiment with SK-OV-3 ovarian, 79.4%; with IGROV1 ovarian it was 102%; with OVCAR-3 ovarian, -21.3% (active); in the experiment with HS 578T breast, -29.9% (active). Besides, the growth was 113% in the experiment with NCI/ADR-RES ovarian; -57.2% (active) in the experiment with T-47D breast; 107% with BT-549 breast; 103% in the experiment on SW-620 colon; 44.7% in the experiment on MCF7 breast; 92.4% in the experiment on HCT-116 colon. The results for the growth with HCC-2998 colon and in the experiment on KM12 colon were 42.9% and 63.1%, respectively.

Regarding `O=C1OCCCCCCCCCC#Cc2ccccc21`, the growth in the experiment on OVCAR-8 ovarian was 105%; in the experiment with OVCAR-5 ovarian, 99%; in the experiment on SK-OV-3 ovarian it was 97.3%; with IGROV1 ovarian, 72.1%; in the experiment on OVCAR-3 ovarian, 122%; in the experiment with HS 578T breast, 108%. In addition, the growth was 99.7% with NCI/ADR-RES ovarian; 80.1% in the experiment on T-47D breast; 124% in the experiment on BT-549 breast; 104% with MDA-MB-435 melanoma; 93.9% in the experiment on SW-620 colon; 164% in the experiment on MCF7 breast. Moreover, the growth with HCT-116 colon was 70.4%; with KM12 colon, 136%.
